The record followed here is ChEMBL document CHEMBL2218924, “A broad activity screen in support of a chemogenomic map for kinase signalling research and drug discovery” (Biochem J, 2013).

The target in assay [1] is T1, Protein kinase C zeta type (Homo sapiens) (UniProt Q05513).
T1 sequence (whole entry): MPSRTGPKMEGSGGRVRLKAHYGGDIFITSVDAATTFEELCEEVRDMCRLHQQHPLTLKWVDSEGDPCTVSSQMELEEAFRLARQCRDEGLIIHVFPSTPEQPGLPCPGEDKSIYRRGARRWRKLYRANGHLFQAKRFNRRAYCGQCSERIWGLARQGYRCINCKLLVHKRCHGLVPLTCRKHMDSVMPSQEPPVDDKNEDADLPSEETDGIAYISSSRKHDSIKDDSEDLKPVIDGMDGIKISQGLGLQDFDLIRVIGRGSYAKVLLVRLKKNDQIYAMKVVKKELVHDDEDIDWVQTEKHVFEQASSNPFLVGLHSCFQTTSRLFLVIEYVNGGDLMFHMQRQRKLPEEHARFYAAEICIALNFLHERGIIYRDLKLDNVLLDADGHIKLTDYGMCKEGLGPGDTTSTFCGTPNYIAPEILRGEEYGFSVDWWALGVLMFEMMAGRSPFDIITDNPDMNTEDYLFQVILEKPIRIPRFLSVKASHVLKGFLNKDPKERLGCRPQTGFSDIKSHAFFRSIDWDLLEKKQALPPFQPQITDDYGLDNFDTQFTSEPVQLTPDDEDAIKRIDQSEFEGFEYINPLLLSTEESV
Particulars: at 1 µM; call rule not given here.

The target of assay [2] is T2, Mitogen-activated protein kinase kinase kinase 5 (Homo sapiens) (UniProt Q99683).
T2 sequence (whole entry): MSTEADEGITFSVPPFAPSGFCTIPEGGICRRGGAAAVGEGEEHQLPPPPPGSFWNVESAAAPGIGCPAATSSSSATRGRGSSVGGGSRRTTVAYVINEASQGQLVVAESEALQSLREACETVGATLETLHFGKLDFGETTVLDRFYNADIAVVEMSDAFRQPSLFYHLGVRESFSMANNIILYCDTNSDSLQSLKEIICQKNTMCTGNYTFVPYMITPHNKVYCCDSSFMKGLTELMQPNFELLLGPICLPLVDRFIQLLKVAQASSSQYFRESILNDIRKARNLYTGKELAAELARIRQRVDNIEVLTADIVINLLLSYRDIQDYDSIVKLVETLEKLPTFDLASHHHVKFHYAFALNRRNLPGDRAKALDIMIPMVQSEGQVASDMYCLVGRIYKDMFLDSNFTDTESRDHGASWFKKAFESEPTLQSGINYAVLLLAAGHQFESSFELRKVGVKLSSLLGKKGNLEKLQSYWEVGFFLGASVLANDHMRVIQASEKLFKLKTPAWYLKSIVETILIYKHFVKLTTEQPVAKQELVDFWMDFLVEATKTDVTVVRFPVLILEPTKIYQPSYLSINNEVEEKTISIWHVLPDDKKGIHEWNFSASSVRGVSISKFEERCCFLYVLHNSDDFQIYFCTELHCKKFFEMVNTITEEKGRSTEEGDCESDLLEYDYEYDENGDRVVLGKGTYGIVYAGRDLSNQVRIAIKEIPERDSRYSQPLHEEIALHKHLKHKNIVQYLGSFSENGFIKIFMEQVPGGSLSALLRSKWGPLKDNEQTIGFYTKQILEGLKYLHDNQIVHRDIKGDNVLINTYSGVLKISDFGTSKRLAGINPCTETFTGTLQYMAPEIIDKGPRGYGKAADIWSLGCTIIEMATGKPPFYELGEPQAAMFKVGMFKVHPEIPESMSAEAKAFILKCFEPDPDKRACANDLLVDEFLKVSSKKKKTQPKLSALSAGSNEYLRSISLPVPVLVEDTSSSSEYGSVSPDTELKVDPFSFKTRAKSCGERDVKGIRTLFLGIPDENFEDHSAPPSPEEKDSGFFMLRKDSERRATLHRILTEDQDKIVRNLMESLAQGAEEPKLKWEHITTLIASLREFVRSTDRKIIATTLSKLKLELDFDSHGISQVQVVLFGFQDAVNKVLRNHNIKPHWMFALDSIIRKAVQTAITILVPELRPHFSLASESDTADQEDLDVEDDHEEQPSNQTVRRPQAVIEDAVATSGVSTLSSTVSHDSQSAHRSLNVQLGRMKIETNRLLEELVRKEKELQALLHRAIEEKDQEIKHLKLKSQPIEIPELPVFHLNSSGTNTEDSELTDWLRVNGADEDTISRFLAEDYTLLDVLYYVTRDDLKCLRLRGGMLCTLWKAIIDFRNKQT
Particulars: at 10 µM.

Assay [3] concerns the target Tyrosine-protein kinase ABL1 (Homo sapiens) (UniProt P00519). Particulars: at 1 µM.
For assay [4], the target named is T3, Aurora kinase A (Homo sapiens) (UniProt O14965).
T3 sequence (whole entry): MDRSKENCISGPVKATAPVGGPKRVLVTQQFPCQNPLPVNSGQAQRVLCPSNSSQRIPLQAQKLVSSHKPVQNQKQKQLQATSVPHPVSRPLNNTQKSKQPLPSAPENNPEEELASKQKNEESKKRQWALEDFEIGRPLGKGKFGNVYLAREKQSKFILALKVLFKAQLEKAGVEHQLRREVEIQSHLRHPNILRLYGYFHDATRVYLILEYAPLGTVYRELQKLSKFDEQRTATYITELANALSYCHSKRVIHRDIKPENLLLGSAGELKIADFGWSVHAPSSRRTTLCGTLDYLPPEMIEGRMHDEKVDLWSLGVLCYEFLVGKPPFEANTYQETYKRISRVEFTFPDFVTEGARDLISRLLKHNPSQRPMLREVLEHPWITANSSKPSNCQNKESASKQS
As to conditions: at 1 µM.

In assay [5] the target is Aurora kinase B (Homo sapiens) (UniProt Q96GD4). Particulars: at 1 µM.
Aurora kinase B (Homo sapiens), sequence (Q96GD4 whole entry): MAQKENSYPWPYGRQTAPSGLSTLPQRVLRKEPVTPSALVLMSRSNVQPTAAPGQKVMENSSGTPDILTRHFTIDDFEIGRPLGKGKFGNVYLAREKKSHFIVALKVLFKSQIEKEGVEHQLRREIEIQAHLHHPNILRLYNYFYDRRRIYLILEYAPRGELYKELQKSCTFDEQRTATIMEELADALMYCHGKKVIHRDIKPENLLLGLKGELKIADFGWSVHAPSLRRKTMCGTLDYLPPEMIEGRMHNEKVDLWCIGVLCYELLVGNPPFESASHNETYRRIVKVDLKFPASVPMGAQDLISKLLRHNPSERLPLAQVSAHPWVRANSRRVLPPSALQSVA
Assay [6] shares this target. Particulars: at 10 µM.
The target in assay [7] is Tyrosine-protein kinase receptor UFO (Homo sapiens) (UniProt P30530). As to conditions: at 1 µM.
Tyrosine-protein kinase receptor UFO (Homo sapiens), sequence (P30530 whole entry): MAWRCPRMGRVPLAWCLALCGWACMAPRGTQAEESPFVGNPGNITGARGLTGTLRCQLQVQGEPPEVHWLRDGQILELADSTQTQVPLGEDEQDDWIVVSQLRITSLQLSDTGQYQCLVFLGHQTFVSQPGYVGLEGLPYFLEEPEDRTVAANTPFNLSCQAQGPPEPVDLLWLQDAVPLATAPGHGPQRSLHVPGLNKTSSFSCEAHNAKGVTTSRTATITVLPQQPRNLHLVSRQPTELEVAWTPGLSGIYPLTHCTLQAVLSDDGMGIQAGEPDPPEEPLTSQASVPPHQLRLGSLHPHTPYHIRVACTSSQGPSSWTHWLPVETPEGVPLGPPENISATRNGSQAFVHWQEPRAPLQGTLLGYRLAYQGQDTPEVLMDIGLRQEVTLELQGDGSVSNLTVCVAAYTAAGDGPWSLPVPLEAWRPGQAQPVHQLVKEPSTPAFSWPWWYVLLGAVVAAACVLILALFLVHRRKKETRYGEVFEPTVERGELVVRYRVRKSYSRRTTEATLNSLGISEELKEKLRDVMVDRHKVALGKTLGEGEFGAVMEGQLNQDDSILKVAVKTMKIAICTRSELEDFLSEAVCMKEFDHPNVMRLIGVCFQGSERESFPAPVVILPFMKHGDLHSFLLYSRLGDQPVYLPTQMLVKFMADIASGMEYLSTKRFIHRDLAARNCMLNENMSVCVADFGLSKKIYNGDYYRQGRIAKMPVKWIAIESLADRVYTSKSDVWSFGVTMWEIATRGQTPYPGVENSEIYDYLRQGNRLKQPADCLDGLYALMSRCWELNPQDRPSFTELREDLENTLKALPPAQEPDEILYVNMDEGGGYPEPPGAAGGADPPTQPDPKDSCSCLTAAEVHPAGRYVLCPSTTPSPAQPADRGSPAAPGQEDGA
For assay [8] the target is unchanged. Particulars: at 10 µM.
Assay [9] has as its target Protein-tyrosine kinase 6 (Homo sapiens) (UniProt Q13882). As to conditions: at 1 µM.
The target is the same in assay [10]. As to conditions: at 10 µM.
The target in assay [11] is Tyrosine-protein kinase Blk (Homo sapiens) (UniProt P51451). Particulars: at 1 µM.
For assay [12] the target is unchanged. As to conditions: at 10 µM.
The target in assay [13] is Tyrosine-protein kinase ABL1 (Homo sapiens) (UniProt P00519). As to conditions: at 10 µM.
Tyrosine-protein kinase ABL1 (Homo sapiens), sequence (P00519 whole entry): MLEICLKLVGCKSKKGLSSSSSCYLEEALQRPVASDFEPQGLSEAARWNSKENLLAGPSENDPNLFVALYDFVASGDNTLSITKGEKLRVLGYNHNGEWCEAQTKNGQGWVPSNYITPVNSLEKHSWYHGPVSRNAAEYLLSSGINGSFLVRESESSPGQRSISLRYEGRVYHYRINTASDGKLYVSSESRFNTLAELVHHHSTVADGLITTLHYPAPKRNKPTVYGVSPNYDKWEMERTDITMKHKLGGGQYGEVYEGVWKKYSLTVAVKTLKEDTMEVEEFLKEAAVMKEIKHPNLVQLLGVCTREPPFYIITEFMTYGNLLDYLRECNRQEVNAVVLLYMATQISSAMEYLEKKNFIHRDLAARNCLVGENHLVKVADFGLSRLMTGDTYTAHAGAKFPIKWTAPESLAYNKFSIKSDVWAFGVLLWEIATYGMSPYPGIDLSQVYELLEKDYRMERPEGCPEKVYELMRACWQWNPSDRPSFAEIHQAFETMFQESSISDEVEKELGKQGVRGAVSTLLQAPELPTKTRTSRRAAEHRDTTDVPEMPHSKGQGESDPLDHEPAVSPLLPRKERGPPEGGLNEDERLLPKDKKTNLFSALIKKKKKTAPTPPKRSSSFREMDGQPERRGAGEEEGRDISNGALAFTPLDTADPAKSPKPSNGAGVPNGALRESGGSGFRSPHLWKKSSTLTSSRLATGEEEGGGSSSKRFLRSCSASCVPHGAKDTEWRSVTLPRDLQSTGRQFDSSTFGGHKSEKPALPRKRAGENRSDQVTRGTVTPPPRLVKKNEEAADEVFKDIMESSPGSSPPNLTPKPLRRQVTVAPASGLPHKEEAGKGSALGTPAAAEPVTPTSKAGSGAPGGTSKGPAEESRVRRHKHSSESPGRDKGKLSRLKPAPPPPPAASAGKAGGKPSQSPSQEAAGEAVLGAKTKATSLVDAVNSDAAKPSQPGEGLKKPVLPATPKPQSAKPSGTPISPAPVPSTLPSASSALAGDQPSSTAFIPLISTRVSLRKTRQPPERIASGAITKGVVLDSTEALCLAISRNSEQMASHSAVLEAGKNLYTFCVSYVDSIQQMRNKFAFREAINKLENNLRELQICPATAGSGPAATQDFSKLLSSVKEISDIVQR
Assay [14] deals with Tyrosine-protein kinase ABL2 (Homo sapiens) (UniProt P42684). Particulars: at 1 µM.
Tyrosine-protein kinase ABL2 (Homo sapiens), sequence (P42684 whole entry): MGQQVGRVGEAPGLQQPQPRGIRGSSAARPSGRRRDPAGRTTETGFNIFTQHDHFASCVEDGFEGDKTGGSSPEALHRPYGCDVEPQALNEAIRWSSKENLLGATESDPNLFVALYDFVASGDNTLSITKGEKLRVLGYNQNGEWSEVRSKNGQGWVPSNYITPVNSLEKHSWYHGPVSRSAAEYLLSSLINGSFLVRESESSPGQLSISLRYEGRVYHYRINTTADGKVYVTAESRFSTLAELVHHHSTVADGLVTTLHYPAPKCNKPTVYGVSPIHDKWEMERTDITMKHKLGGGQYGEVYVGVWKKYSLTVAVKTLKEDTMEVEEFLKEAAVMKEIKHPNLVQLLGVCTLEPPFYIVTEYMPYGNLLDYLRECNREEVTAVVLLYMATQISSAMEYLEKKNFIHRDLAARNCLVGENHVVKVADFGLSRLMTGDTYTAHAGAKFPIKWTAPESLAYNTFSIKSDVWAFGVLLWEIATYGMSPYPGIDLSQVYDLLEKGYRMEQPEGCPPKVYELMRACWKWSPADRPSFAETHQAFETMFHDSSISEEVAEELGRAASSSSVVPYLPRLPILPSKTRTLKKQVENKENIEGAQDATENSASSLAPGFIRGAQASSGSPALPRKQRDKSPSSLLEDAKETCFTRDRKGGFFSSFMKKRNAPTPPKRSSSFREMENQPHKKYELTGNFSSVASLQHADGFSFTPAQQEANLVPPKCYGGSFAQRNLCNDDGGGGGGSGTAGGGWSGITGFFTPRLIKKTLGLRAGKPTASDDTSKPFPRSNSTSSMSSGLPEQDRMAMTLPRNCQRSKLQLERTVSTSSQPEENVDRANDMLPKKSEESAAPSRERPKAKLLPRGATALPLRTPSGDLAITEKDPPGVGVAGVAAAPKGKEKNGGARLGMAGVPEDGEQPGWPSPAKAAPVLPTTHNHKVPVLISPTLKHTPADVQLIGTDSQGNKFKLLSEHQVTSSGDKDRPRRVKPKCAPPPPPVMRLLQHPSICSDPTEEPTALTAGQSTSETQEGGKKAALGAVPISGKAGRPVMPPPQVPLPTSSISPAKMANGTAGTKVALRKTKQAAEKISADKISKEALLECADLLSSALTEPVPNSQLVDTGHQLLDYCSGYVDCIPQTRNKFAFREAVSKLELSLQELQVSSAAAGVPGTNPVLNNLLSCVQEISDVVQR
Assay [15] has the same target. As to conditions: at 10 µM.
Assay [16] deals with T3, Aurora kinase A (Homo sapiens). Particulars: at 10 µM.
In assay [17] the target is T4, Aurora kinase C (Homo sapiens) (UniProt Q9UQB9).
T4 sequence (whole entry): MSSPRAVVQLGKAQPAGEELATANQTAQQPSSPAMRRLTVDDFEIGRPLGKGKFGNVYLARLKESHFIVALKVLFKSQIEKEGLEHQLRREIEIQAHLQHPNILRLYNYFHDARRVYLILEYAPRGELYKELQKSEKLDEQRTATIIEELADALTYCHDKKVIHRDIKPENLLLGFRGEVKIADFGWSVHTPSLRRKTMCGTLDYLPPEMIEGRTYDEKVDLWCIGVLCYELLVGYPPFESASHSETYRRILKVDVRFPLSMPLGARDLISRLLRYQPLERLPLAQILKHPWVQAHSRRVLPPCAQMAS
Particulars: at 1 µM.

The target of assay [18] is T4, Aurora kinase C (Homo sapiens). Particulars: at 10 µM.
The target of assay [19] is Tyrosine-protein kinase BTK (Homo sapiens) (UniProt Q06187). Particulars: at 1 µM.
Tyrosine-protein kinase BTK (Homo sapiens), sequence (Q06187 whole entry): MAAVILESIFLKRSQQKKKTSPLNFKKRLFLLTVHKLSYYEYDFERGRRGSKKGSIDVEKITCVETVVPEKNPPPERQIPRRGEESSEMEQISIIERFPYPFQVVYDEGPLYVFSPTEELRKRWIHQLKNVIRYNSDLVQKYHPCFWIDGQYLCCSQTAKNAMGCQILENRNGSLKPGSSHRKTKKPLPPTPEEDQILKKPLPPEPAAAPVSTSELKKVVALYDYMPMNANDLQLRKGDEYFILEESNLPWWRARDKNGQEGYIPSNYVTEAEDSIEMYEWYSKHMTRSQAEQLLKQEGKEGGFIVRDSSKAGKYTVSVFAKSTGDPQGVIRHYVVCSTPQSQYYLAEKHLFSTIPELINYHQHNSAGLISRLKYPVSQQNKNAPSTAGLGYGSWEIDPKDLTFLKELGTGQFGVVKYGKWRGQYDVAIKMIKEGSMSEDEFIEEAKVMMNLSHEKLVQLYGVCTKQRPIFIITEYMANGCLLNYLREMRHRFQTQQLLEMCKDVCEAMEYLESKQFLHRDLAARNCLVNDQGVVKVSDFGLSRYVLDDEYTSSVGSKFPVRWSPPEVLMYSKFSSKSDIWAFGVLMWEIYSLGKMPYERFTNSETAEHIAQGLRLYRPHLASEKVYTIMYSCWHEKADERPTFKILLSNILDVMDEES
The target is the same in assay [20]. Particulars: at 10 µM.

Protein-tyrosine kinase 6 (Homo sapiens), sequence (Q13882 whole entry, looked up): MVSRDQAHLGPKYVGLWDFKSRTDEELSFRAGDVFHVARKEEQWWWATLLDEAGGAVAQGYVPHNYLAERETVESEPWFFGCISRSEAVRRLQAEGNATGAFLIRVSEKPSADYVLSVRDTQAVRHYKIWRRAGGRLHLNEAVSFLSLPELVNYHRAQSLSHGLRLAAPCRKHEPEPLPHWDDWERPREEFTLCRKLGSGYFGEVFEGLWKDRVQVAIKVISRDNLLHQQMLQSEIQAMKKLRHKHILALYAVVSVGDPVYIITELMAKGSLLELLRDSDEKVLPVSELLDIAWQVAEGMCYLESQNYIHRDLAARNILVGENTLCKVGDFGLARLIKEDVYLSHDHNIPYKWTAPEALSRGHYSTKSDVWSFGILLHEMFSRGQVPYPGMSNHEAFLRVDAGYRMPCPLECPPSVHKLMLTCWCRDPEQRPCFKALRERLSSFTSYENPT

For the compound `NCCNc1ncc(C(N)=O)c(Nc2cccc(C(F)(F)F)c2)n1`, the residual activity in assay [1] is 101% (inactive); in [2] it was 78%; in [3], 103%; in [4], 81%; in [5] it was 104%; in assay [6] it was 46%. Further, the residual activity was 74% in assay [7]; 58% in assay [8]; 74% in assay [9]; 14% in assay [10]; 79% in [11]; 12% in [12].
In the case of `O=C(O)/C=C/c1cc(Br)c(Br)c(Br)c1Br`, the residual activity was found to be 91% in assay [2]; 86% in assay [3]; 40% in [13]; 75% in [14]; 53% in [15]; 83% in assay [4]. For the same compound, the residual activity in assay [16] is 38%; in assay [5] it was 60%; in assay [6] it was 16%; in [17], 98%; in assay [18], 78%; in assay [7], 91%. For the same compound, the residual activity in [8] was 51%; in assay [9] it was 99%; in assay [10] it was 101%; in assay [19] it was 102%; in assay [20], 91%; in [11] it was 99%. Further, the residual activity in [12] was determined as 81%.
For the compound `O=c1cc(N2CCOCC2)oc2c1ccc1ccccc12`, the residual activity is 109% (inactive) in assay [1]; 94% in [2]; 99% in assay [3]; 125% in [4]; 108% in assay [16]; 110% in [5]. Also, the residual activity in [6] worked out at 90%; in [17], 102%; in assay [18], 87%; in assay [7], 82%; in assay [8] it was 78%; in [9], 110%. For the same compound, the residual activity in assay [10] came to 105%; in assay [19] it was 94%; in assay [20], 86%; in assay [12], 90%.
For the compound `NC(=O)Nc1sc(-c2ccc(F)cc2)cc1C(N)=O`, the residual activity is 114% (inactive) in assay [1]; 63% in assay [3]; 32% in assay [13]; 71% in [14]; 19% in assay [15]; 32% in assay [4]. For the same compound, the residual activity in assay [16] is 3%; in assay [5] it was 1%; in assay [6], 2%; in assay [17], 9%; in [18] it was 3%; in assay [7], 77%. The residual activity in assay [8] came out at 24%; in assay [9], 77%; in assay [10] it was 26%; in [19], 38%; in assay [20], 1%; in assay [11], 39%. The residual activity in assay [12] is 4%.
Take `Nc1ncnc2[nH]nc(Nc3ccc(F)cc3)c12`: the residual activity in [1] is 103% (inactive); in [2] it was 90%; in [13], 28%; in [14], 70%; in assay [15], 30%; in assay [4] it was 96%. Besides, the residual activity in [16] was determined as 73%; in [5] it was 55%; in assay [6], 22%; in assay [17] it was 80%; in assay [18], 43%; in assay [7], 90%. Moreover, the residual activity in assay [8] came to 57%; in assay [9] it was 51%; in assay [10], 19%; in assay [19] it was 74%; in assay [20], 34%; in assay [11], 3%. Besides, the residual activity in [12] worked out at 3%.
Turning to `COc1ccc(CNC(=O)Nc2ncc([N+](=O)[O-])s2)cc1`, the residual activity in [1] was 104% (inactive); in [14], 115%; in assay [16] it was 113%; in assay [17], 75%; in assay [18], 78%; in assay [9], 24%. For the same compound, the residual activity in assay [10] is 17%; in assay [19], 42%; in assay [20] it was 35%.
